Hit rate of the full screen: of about 16,000 compounds, about 5,700 (36%) were called active. Roughly 24% stayed inconclusive and do not appear here. This is one part of the list. A number with no mark means an inactive call. Calls come from the whole dose curve; as a rule, active = well fitted curve in the direction sought with a large enough effect; inconclusive = small, poorly fitted or top-dose-only effect, or effect the other way; inactive = no such curve, though single readings can be large or run the other way.
Biological target: Cytochrome P450 1A2 (Homo sapiens) (UniProt P05177)
Experiment: Cytochrome panel assay with activity outcomes
Conditions: recombinant CYP, pro-luciferin dealkylation, luminescence, p450-cyp1a2; series mostly up to 57.1 µM
% is set by controls: 0 for no effect and ±100 for the full control effect.

Chain of Cytochrome P450 1A2 (Homo sapiens) (P05177 whole entry, looked up): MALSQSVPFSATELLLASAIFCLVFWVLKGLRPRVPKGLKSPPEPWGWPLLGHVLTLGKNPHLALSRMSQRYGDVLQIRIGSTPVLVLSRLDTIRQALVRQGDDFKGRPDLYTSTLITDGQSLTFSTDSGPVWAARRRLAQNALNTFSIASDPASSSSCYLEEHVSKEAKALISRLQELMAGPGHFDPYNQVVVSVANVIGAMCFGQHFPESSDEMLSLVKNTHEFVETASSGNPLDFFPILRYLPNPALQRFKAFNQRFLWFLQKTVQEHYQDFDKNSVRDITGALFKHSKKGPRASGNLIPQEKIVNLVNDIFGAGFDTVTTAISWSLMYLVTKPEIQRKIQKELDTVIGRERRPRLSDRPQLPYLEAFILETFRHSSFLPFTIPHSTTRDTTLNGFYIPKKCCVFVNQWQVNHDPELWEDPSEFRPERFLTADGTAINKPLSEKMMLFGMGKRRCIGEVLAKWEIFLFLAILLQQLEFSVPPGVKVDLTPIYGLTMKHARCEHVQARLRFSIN

Compound | activity, negative = inhibition | AC50
C[C@@H]1O[C@H](O[C@@H]2[C@H](C)O[C@H](O[C@@H]3[C@H](C)O[C@H](O[C@H]4CC[C@]5(C)[C@@H](CC[C@@H]6[C@H]5C[C@@H](O)[C@]5(C)[C@@H](C7=CC(=O)OC7)CC[C@]65O)C4)C[C@@H]3O)C[C@@H]2O)C[C@H](O)[C@@H]1O |  | inactive
Cc1ccccc1N(C(=O)Cc1cccs1)C(C(=O)NCC1CCCO1)c1cccnc1 (stereo unspecified) |  | inactive
NC(N)=N[C@@H]1C(O)[C@H](N=C(N)N)[C@@H](O)C(O)[C@H]1O (stereo partly specified) | -4.87% [at 2.29 µM] | 
CN(C)CC(O)COc1ccc(C(C)(C)c2ccc(OCC(O)CN(C)C)cc2)cc1 (stereo unspecified) |  | inactive
CCc1ccc(-c2csc(NC(=O)C3CCCO3)c2C(=O)OC(C)C)cc1 (stereo unspecified) |  | 7.08 µM (active)
O=C(c1cnccn1)N1CCC2(CC1)CCN(c1ncccn1)CC2 |  | inactive
COCCN1C(=O)c2ccccc2C(C(=O)Nc2ccc3c(c2)OCCO3)C1c1ccc(F)cc1 (stereo unspecified) |  | inactive
C#CCN(C)Cc1ccccc1 |  | inactive
COc1cc(CNCc2ccccn2)ccc1OCc1ccc(Cl)cc1Cl |  | 0.316 µM (active)
Cc1ccsc1/C=N/Nc1nc(Cl)c(Cl)cc1Cl |  | 2 µM (active)
O=C1C2CCCN2C(c2ccc(F)cc2)N1c1nccs1 (stereo unspecified) |  | 3.16 µM (active)
CCOc1ccc(CCNC(=O)C2CC(=O)N(C3CCCC3)C2)cc1OCC (stereo unspecified) |  | 10 µM (active)
O=c1c(-c2ccc(Cl)cc2)nc2cnc(N3CCNCC3)nc2n1Cc1cccs1 |  | 12.6 µM (active)
Cc1cc2c(nc1C)CCCCN2C[C@H](C)O/N=C\[C@@H](C)[C@H](OCc1ccccc1)C(C)C | -17.4% [at 11.4 µM] | 
CC(C(=O)NC1CCCC1)N(C(=O)c1snc(C(N)=O)c1N)c1ccc2c(c1)OCCO2 (stereo unspecified) |  | inactive
O=C(Oc1ccccc1)N1CCC2(CC1)CCN(c1ncccn1)CC2 |  | inactive
CCOc1ccc(-c2nn(-c3ccccc3)cc2/C=C(\C#N)S(=O)(=O)c2ccccc2)cc1C |  | 1 µM (active)
O=C(CN1CCN(S(=O)(=O)c2ccccc2)CC1)NC(=O)NCc1ccccc1 |  | inactive
Oc1cc(O)c2c(c1)O[C@H](c1ccc(O)c(O)c1)[C@H](O)C2 |  | inactive
COc1ccc(CNC(=O)CN(CC2CCCO2)C(=O)CNS(=O)(=O)c2ccccc2)cc1 (stereo unspecified) |  | inactive
COc1ccc(C(=O)Nc2scc(-c3ccc(Cl)cc3Cl)c2C(N)=O)cc1 |  | 0.447 µM (active)
OC[C@@H]1O[C@H](O)[C@@H](Cl)[C@H](O)[C@@H]1O |  | inactive
CC(C)CNC(=S)N1CCN(C)CC1 |  | inactive

Compound | activity, negative = inhibition | AC50
CS(=O)(=O)c1ccc([C@H](O)[C@H](CO)NC(=O)C(Cl)Cl)cc1 |  | inactive
CN(C)C(=O)c1ccc(-c2nccc(Nc3ccc(F)cc3)n2)cc1 |  | 6.31 µM (active)
CCOc1ccccc1/C=C(\C#N)C(N)=O |  | 2 µM (active)
NS(=O)(=O)c1cc2c(cc1Cl)=NC(CCC(=O)O)=NS=2(=O)O | 4.98% [at 11.4 µM] | 
CS(=O)(=O)N1CCC2(CC1)CN(c1cccc(-c3ccccc3)c1)C2 |  | 5.01 µM (active)
C/C(=N\NC(=O)c1cccc(Cl)c1)c1cccc(NC(=O)C(C)C)c1 |  | 5.01 µM (active)
COc1cccc(C(=O)Nc2cc(C(F)(F)F)ccc2Cl)c1 |  | 2.51 µM (active)
c1ccc(CNc2ncncc2-c2cccnc2)cc1 |  | 2.51 µM (active)
CC(C)N(CCNC(=O)C1CCC(=O)N1Cc1ccc(F)cc1)Cc1ccccc1 (stereo unspecified) |  | inactive
CC(=O)Nc1nnc(S(N)(=O)=O)s1 |  | inactive
c1ccc(CNc2ncncc2-c2ccoc2)cc1 |  | 5.01 µM (active)
Cc1ccccc1-c1ccc2ncnc(NC3CC3)c2c1 |  | 0.126 µM (active)
c1ccc(CSc2nnc3c4ccccc4c4ccccc4c3n2)cc1 |  | 0.2 µM (active)
CCCc1nnc(SCC(=O)N2CCCC(C)C2)n1CC1CCCO1 (stereo unspecified) |  | inactive
O=C1Cc2c([nH]c3ccc(Br)cc23)-c2ccccc2N1 |  | 0.158 µM (active)
CCCCCOc1ccc(NC(=O)C(=O)NCCC2=CCCCC2)cc1 |  | inactive
COc1ccc(NC(=O)N2CCCC3(CCN(S(=O)(=O)c4ccccc4)CC3)C2)cc1 |  | inactive
COc1ccc(NC(=O)CCNS(=O)(=O)c2ccc3c(c2)CCC(=O)N3)cc1 |  | inactive
CCn1c(SCc2nc3ccccc3[nH]2)nnc1-c1ccc(OC)cc1 |  | 25.1 µM (active)
N[C@@H](Cc1ccnnc1)C(=O)O | -10.6% [at 2.29 µM] | 
CSC1=C(C#N)C(c2ccccc2Cl)C2=C(N1)c1ccccc1C2=O (stereo unspecified) |  | 0.708 µM (active)
O=C(NNC(=S)NC(=O)c1cccnc1)c1ccccc1 |  | inactive
COc1ccccc1Nc1nc(-c2sc(NC(=O)c3ccc([N+](=O)[O-])cc3)nc2C)cs1 |  | inactive

Compound | activity, negative = inhibition | AC50
CN(CC(=O)O)CC(=O)O | -5.93% [at 2.29 µM] | 
COc1ccc(-n2ncc3c(NCC4CCCO4)ncnc32)cc1 (stereo unspecified) |  | 14.1 µM (active)
CCn1c(C)nc2c1C(=O)c1ccccc1C2=O |  | 0.447 µM (active)
CC[C@]1(C)CC(=O)NC1=O |  | inactive
Cc1cc2c(nc1C)CCCN2C[C@H](C)O/N=C1/[C@H]2O[C@@H]2[C@@H](O)[C@H]2[C@H]1CCn1c(=O)n(-c3ccccc3)c(=O)n12 | 2.9% [at 11.4 µM] | 
O=c1c2ccccc2nnn1CSc1nnc(COc2ccc(Cl)cc2)n1Cc1ccco1 |  | 3.16 µM (active)
O=c1oc2cc(N=Cc3ccc4c(c3)OCO4)ccc2c2ccccc12 |  | 0.00794 µM (active)
CC(C)CNC(=O)O | -14.2% [at 11.4 µM] | 
Cc1cccc(NC(=O)CCCN2C(=O)c3cccc4cccc(c34)C2=O)c1 |  | 6.31 µM (active)
COCC(=O)N1CCC2(CC1)CN(Cc1ccc(C#N)cc1)C2 |  | inactive
CCON=C1C(C)(C)C(C)(C)C(C)(C)C1(C)C | -12% [at 11.4 µM] | 
CC[C@H]1C(=O)OC[C@H]1Cc1cncn1C |  | inactive
Cc1cccc(C)c1NC(=O)CS(=O)CC(=O)Nc1ccc(F)cc1F (stereo unspecified) |  | inactive
CN(C)c1ncc2nc(-c3ccc(Cl)cc3)c(=O)n(C)c2n1 |  | 1.58 µM (active)
O=C(Nc1c2c(nn1-c1ccc(F)cc1)CS(=O)(=O)C2)C12CC3CC(CC(C3)C1)C2 |  | inactive
COc1ccc(OC)c(-c2cc(C(=O)O)c3cc4ccccc4cc3n2)c1 | -21.4% [at 2.29 µM] | 
O=C(c1ccco1)N1CCC[C@@]2(CCN(Cc3nccs3)C2)C1 |  | inactive
CCN(CC)c1ccc(NC(=O)c2cccnc2)c(C)c1 |  | inactive
COC(=O)[C@](C)(N)Cc1ccc(O)cc1 |  | inactive
Cc1ccc(S(=O)(=O)c2c(C)nn(C(C)(C)C)c2OC(=O)c2cccs2)cc1 |  | inactive
N#[N+]c1ccc(Nc2ccccc2)cc1 | -12.6% [at 11.4 µM] | 
CCN(CC)CCOC(=O)[C@@H](c1ccccc1)C1CCCCC1 |  | 1.26 µM (active)
CC(=O)OC[C@@H]1O[C@@H](O/N=C2/C[C@@H](O)[C@@H](O)[C@@H]3[C@@H]4C(=O)N(Cc5ccccc5)C(=O)[C@H]4CC[C@@H]23)[C@H](OC(C)=O)[C@H](OC(C)=O)[C@@H]1OC(C)=O | -3.54% [at 11.4 µM] | 

Compound | activity, negative = inhibition | AC50
COCCn1c(=O)c(-c2ccccc2)nc2cnc(OC)nc21 |  | 1 µM (active)
CSC1=N/C(=C\c2ccc(C)cc2)C(=O)S1 |  | 2.82 µM (active)
CC1CCC(C(=O)NC(C(=O)N2CCC(N3CCCCC3)CC2)C(C)C)CC1 (stereo unspecified) |  | inactive
C/C(CCN1CCCCc2nc(C)c(C)cc21)=N\O[C@@H](C)CN1CCCc2nc(C)c(C)cc21 | -40.3% [at 11.4 µM] | 
CCN1CCN(C(=O)N[C@H](C(=O)N[C@@H]2C(=O)N3[C@@H]2SC(C)(C)[C@@H]3C(=O)O)c2ccccc2)C(=O)C1=O | -2.8% [at 25.6 µM] | 
CS(=O)(=O)N1CCC2(CCN(C(c3ccccc3)c3ccccc3)CC2)CC1 |  | inactive
Nc1ccccc1S[C@@H](C[N+](=O)[O-])c1ccc2c(c1)OCO2 |  | 0.631 µM (active)
O=P(O)(O)O[C@@H]1O[C@H](CO)[C@@H](O)[C@H](O)[C@@H]1O | -16.5% [at 11.4 µM] | 
COCCn1c(=O)c(-c2ccc(OC)cc2)nc2cnc(N3CCNCC3)nc21 |  | 6.31 µM (active)
COCOc1ccc(Br)cc1C(=O)[C@H]1O[C@H]1c1cccc(OC)c1 | -9.07% [at 11.4 µM] | 
COc1ccc(-c2nsc3c(N4CCCCC4)ncnc23)cc1 |  | 2.82 µM (active)
Cc1ccc2ccccc2c1CSc1nc(N)nc2c1ncn2CC(C)C | -20.8% [at 2.29 µM] | 
CCC/C=C(\CCC)C(NS(=O)(=O)c1cccs1)c1ccc(C(=O)OC)cc1 (stereo unspecified) |  | 12.6 µM (active)
Cn1cnnc1SCC(=O)n1c2ccccc2c2ccccc21 |  | 0.0501 µM (active)
COc1ccc(-n2c(=O)c(C)nc3cnc(N(C)C)nc32)cc1 |  | 6.31 µM (active)
COC(=O)[C@@H]1CC[C@H](C)[C@@H](c2ccc(C)cc2)N1C(=O)c1ccc(/C=N\OC[C@@H](O)COCc2ccco2)cc1 | -1.66% [at 11.4 µM] | 
COc1ccc(C(=O)N2CCC3(CCN(C(=O)Nc4cccc(F)c4)CC3)CC2)cc1 |  | inactive
COc1ccc(S(=O)(=O)NCCC(=O)NCc2ccc(F)cc2)cc1 |  | inactive
O=C(Nc1ccc(Br)cc1)c1ccc(CSC2=NCCS2)cc1 |  | inactive
CC(=O)Nc1ccc(OCC(O)Cn2cnc3ccccc32)cc1 (stereo unspecified) |  | inactive
Cn1ncc([N+](=O)[O-])c1C(=O)Nc1ccc2c(c1)OCCO2 |  | 1.26 µM (active)
N=C(N)SCCc1ccc(OCc2ccc([N+](=O)[O-])cc2)cc1 |  | 31.6 µM (active)

Source: PubChem BioAssay AID1851 (National Center for Advancing Translational Sciences (NCATS), 2009)
